Source: PubChem BioAssay

target: Torsin-1A (Homo sapiens) (UniProt O14656); test: torsin A mutant lysate binding on microarrays – cell lysate, small-molecule microarray, COS7 lysate, 635/667 nm fluorescence, primary screen (AID 1150); settings: COS7 hTOR1A mutant lysate, 635 nm fluorescence, higher = more signal;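 further: score pools 667 nm emission and signal to noise measuring lysate protein binding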
Sequence (O14656 whole entry, looked up): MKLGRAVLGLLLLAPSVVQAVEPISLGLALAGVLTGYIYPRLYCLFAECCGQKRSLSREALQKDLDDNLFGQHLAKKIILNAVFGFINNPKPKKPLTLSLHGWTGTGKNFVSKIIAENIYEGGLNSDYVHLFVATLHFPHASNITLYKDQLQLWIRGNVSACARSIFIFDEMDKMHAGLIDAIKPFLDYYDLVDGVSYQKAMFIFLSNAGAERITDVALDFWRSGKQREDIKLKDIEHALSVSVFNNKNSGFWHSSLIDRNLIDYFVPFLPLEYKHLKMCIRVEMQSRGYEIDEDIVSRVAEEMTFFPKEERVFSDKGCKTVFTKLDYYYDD

Compound	composite z-score
CCCCC(=C=CC[C@H](O)c1ccccc1OCCO)CCO	0.0868
C=CCNC(=O)[C@@H]1[C@H]2C(=O)O[C@H](c3ccccc3)[C@H](c3ccccc3)N2[C@H](c2ccc(OCCO)cc2)[C@@]12C(=O)Nc1ccc(C#CC3=CCCCC3)cc12	0.531
COCCOC(=O)N1C(=O)[C@@]2(c3cc(C#CCCO)ccc31)[C@H](c1ccc(O)cc1)N1[C@H](c3ccccc3)[C@H](c3ccccc3)OC(=O)[C@H]1[C@@H]2C(=O)NC[C@H](O)c1ccccc1	-0.0807
[N-]=[N+]=Nc1ccccc1C[C@]1(C(=O)N2CCCCC2)N=C(c2ccc(OCCCO)cc2)O[C@H]1c1ccccc1	0.402
COc1c(C)cc(-c2nc(-c3ccccc3)c3c(c2C)CO[Si]3(C(C)C)C(C)C)cc1C	0.0463
CC(C)N1CC=CC23O[C@@H]4/C=C\CCCOC(=O)C4[C@H]2C(=O)N(C(C)CO)[C@@H]3C1=O (stereo partly specified)	-0.913
COC(=O)C1(CC(C)C)C=C2C(=C(C)C(=O)C2C)CN1 (stereo unspecified)	0.276
COCCCNC(=O)[C@@]1(Cc2ccccc2I)c2ccccc2C(=O)N(C2CCCCC2)[C@H]1c1ccc(CO)cc1	0.646
O=C/C=C/c1ccc(-c2ccccc2)cc1	0.0552
COC(=O)C(CC#Cc1ccc2c(c1)[C@]1(C(=O)N2)[C@H](C(=O)N2CCN(c3ncccn3)CC2)[C@H]2C(=O)O[C@H](c3ccccc3)[C@H](c3ccccc3)N2[C@@H]1c1ccc(O)cc1)C(=O)OC	1.12
COc1ccc([Si](C)(C)[C@H]2[C@H](CC(=O)N3CCC[C@H]3CO)O[C@@]3(C(=O)N(C)c4ccccc43)[C@@H]2C)cc1	0.732
